The whole screen tested about 5,500 compounds, of which about 2,000 (36%) were called active. About 18% were inconclusive and are not listed. No stated cut-off is given here; in the data, active means normalized growth mostly below about 0.91 (no sharp cut-off); inconclusive means no clear call, values can overlap the other calls; inactive means mostly above about 0.92. The list shows a part of the results.
Experiment: chemical genetic growth profiling, strain panel (AID 1159580);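 further: tested at 20 µM; growth read once vehicle control cultures reached saturation at 30 °C; 1 = growth at the plate median or of vehicle wells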
Settings: growth OD

Measured: normalized growth

NC[C@H]1O[C@H](OC2[C@@H](N)C[C@@H](N)[C@H](O[C@H]3O[C@H](CO)[C@@H](O)[C@H](N)[C@H]3O)[C@H]2O)[C@H](O)[C@@H](O)[C@@H]1O (some centres undefined)
inactive: S. cerevisiae deletion strains, locus YJR066W, strain TOR1, stronger effect = lower value 0.956 | S. cerevisiae deletion strains, locus YJR075W, strain HOC1, stronger effect = lower value 0.996 | S. cerevisiae deletion strains, locus YKL009W, strain mrt4, stronger effect = lower value 0.985 | S. cerevisiae deletion strains, locus YKL068W, stronger effect = lower value 0.986 | S. cerevisiae deletion strains, locus YKL085W, strain MDH1 (second series), stronger effect = lower value 0.98 | S. cerevisiae deletion strains, locus YKL085W, strain MDH1, stronger effect = lower value 0.98 | S. cerevisiae deletion strains, locus YKL160W, strain elf1, stronger effect = lower value 0.979 | S. cerevisiae deletion strains, locus YKR001C, strain vps1, stronger effect = lower value 0.994 | S. cerevisiae deletion strains, locus YKR026C, strain gcn3, stronger effect = lower value 0.998 | S. cerevisiae deletion strains, locus YKR091W, strain srl3, stronger effect = lower value 1.01 | S. cerevisiae deletion strains, locus YLL001W, strain dnm1, stronger effect = lower value 0.973 | S. cerevisiae deletion strains, locus YLL026W, stronger effect = lower value 1.01 | S. cerevisiae deletion strains, locus YLL041C, strain sdh2, stronger effect = lower value 0.999 | S. cerevisiae deletion strains, locus YLR027C, strain aat2, stronger effect = lower value 1.01 | S. cerevisiae deletion strains, locus YLR039C, strain RIC1, stronger effect = lower value 0.927 | S. cerevisiae deletion strains, locus YLR058C, strain SHM2, stronger effect = lower value 0.978 | S. cerevisiae deletion strains, locus YLR102C, strain apc9, stronger effect = lower value 0.984 | S. cerevisiae deletion strains, locus YLR113W, strain HOG1, stronger effect = lower value 1 | S. cerevisiae deletion strains, locus YLR221C, strain rsa3, stronger effect = lower value 1.01 | S. cerevisiae deletion strains, locus YLR258W, strain gsy2, stronger effect = lower value 1 | S. cerevisiae deletion strains, locus YLR262C, strain YPT6 (second series), stronger effect = lower value 0.994 | S. cerevisiae deletion strains, locus YLR262C, strain YPT6, stronger effect = lower value 1.04 | S. cerevisiae deletion strains, locus YLR268W, strain sec22, stronger effect = lower value 0.986 | S. cerevisiae deletion strains, locus YLR320W, strain mms22, stronger effect = lower value 0.987 | S. cerevisiae deletion strains, locus YLR330W, strain CHS5, stronger effect = lower value 0.993 | S. cerevisiae deletion strains, locus YLR342W, strain FKS1 (second series), stronger effect = lower value 1 | S. cerevisiae deletion strains, locus YLR342W, strain FKS1, stronger effect = lower value 0.995 | S. cerevisiae deletion strains, locus YLR357W, strain rsc2, stronger effect = lower value 0.979 | S. cerevisiae deletion strains, locus YLR370C, strain arc18, stronger effect = lower value 0.993 | S. cerevisiae deletion strains, locus YLR371W, strain rom2, stronger effect = lower value 0.981 | S. cerevisiae deletion strains, locus YLR384C, strain iki3, stronger effect = lower value 0.994 | S. cerevisiae deletion strains, locus YLR418C, strain cdc73, stronger effect = lower value 0.97 | S. cerevisiae deletion strains, locus YML016C, strain PPZ1, stronger effect = lower value 0.99 | S. cerevisiae deletion strains, locus YML032C, strain rad52, stronger effect = lower value 0.984 | S. cerevisiae deletion strains, locus YML120C, strain ndi1, stronger effect = lower value 0.999 | S. cerevisiae deletion strains, locus YML124C, strain tub3, stronger effect = lower value 0.984 | S. cerevisiae deletion strains, locus YMR058W, strain fet3, stronger effect = lower value 1 | S. cerevisiae deletion strains, locus YMR078C, strain ctf18, stronger effect = lower value 0.969 | S. cerevisiae deletion strains, locus YMR125W, strain sto1, stronger effect = lower value 0.973 | S. cerevisiae deletion strains, locus YMR129W, stronger effect = lower value 0.997 | S. cerevisiae deletion strains, locus YMR205C, strain PFK2, stronger effect = lower value 0.975 | S. cerevisiae deletion strains, locus YMR223W, strain ubp8, stronger effect = lower value 0.957 | S. cerevisiae deletion strains, locus YMR231W, strain pep5, stronger effect = lower value 0.993 | S. cerevisiae deletion strains, locus YMR263W, strain SAP30, stronger effect = lower value 0.999 | S. cerevisiae deletion strains, locus YMR307W, strain GAS1, stronger effect = lower value 1.03 | S. cerevisiae deletion strains, locus YNL067W, strain RPL9B, stronger effect = lower value 0.997 | S. cerevisiae deletion strains, locus YNL071W, strain lat1, stronger effect = lower value 0.998 | S. cerevisiae deletion strains, locus YNL153C, strain GIM3, stronger effect = lower value 0.993 | S. cerevisiae deletion strains, locus YNL183C, strain NPR1, stronger effect = lower value 0.969 | S. cerevisiae deletion strains, locus YNL209W, strain ssb2, stronger effect = lower value 0.996 | S. cerevisiae deletion strains, locus YNL233W, strain BNI4, stronger effect = lower value 0.993 | S. cerevisiae deletion strains, locus YNL248C, strain rpa49, stronger effect = lower value 0.988 | S. cerevisiae deletion strains, locus YNL250W, strain rad50, stronger effect = lower value 0.974 | S. cerevisiae deletion strains, locus YNL271C, strain bni1, stronger effect = lower value 0.978 | S. cerevisiae deletion strains, locus YNL298W, strain CLA4, stronger effect = lower value 0.97 | S. cerevisiae deletion strains, locus YNL307C, strain MCK1, stronger effect = lower value 0.971 | S. cerevisiae deletion strains, locus YNL322C, strain KRE1 (second series), stronger effect = lower value 0.986 | S. cerevisiae deletion strains, locus YNL322C, strain KRE1, stronger effect = lower value 0.996 | S. cerevisiae deletion strains, locus YNR049C, strain mso1, stronger effect = lower value 0.992 | S. cerevisiae deletion strains, locus YNR052C, strain pop2, stronger effect = lower value 0.973 | S. cerevisiae deletion strains, locus YOL006C, strain TOP1, stronger effect = lower value 0.968 | S. cerevisiae deletion strains, locus YOL012C, strain htz1 1.24 | S. cerevisiae deletion strains, locus YOL147C, strain pex11, stronger effect = lower value 0.982 | S. cerevisiae deletion strains, locus YOR001W, strain rrp6, stronger effect = lower value 1.02 | S. cerevisiae deletion strains, locus YOR061W, strain CKA2, stronger effect = lower value 0.989 | S. cerevisiae deletion strains, locus YOR069W, strain VPS5, stronger effect = lower value 0.989 | S. cerevisiae deletion strains, locus YOR070C, strain gyp1, stronger effect = lower value 0.998 | S. cerevisiae deletion strains, locus YOR080W, strain dia2, stronger effect = lower value 1 | S. cerevisiae deletion strains, locus YOR083W, strain WHI5, stronger effect = lower value 0.988 | S. cerevisiae deletion strains, locus YOR106W, strain vam3, stronger effect = lower value 0.976 | S. cerevisiae deletion strains, locus YOR136W, strain idh2, stronger effect = lower value 0.984 | S. cerevisiae deletion strains, locus YOR144C, strain elg1, stronger effect = lower value 0.987 | S. cerevisiae deletion strains, locus YOR184W, strain ser1, stronger effect = lower value 0.971 | S. cerevisiae deletion strains, locus YOR231W, strain MKK1, stronger effect = lower value 0.983 | S. cerevisiae deletion strains, locus YOR265W, strain rbl2, stronger effect = lower value 1 | S. cerevisiae deletion strains, locus YOR270C, strain vph1, stronger effect = lower value 1.02 | S. cerevisiae deletion strains, locus YOR290C, strain snf2, stronger effect = lower value 0.949 | S. cerevisiae deletion strains, locus YOR316C, strain cot1, stronger effect = lower value 0.98 | S. cerevisiae deletion strains, locus YPL051W, strain arl3, stronger effect = lower value 0.992 | S. cerevisiae deletion strains, locus YPL078C, strain atp4, stronger effect = lower value 0.992 | S. cerevisiae deletion strains, locus YPL106C, strain sse1, stronger effect = lower value 0.998 | S. cerevisiae deletion strains, locus YPL240C, strain hsp82, stronger effect = lower value 0.987 | S. cerevisiae deletion strains, locus YPL256C, strain CLN2, stronger effect = lower value 0.994 | S. cerevisiae deletion strains, locus YPR119W, strain clb2, stronger effect = lower value 0.977 | S. cerevisiae deletion strains, locus YPR141C, strain kar3, stronger effect = lower value 0.962 | S. cerevisiae deletion strains, locus YPR163C, strain tif3, stronger effect = lower value 0.978 | S. cerevisiae deletion strains, locus YPR167C, strain met16, stronger effect = lower value 0.981 | S. cerevisiae deletion strains, strain wtn01, stronger effect = lower value 0.989 | S. cerevisiae strains, strain wild type, stronger effect = lower value 0.995

— PubChem BioAssay AID1159580 (chemical genetic matrix, 2015)
